Source: PubChem BioAssay (EPA / NIEHS)
Inconclusive results are not listed. Calls of active or inactive are those of the source. The calls were made as follows, unless noted: active = hit-call score of the fitted dose curve at least 0.9, where 1 is the maximum; inconclusive = response in the unintended direction; inactive = score below 0.9.

Tests used:
[1] = Tanguay_ZF_120hpf_JAW_legacy: (Legacy) Oregon State University Tanguay Lab 120 Hour Post-fertilization zebrafish Assay for Jaw Malformation (AID 2283638)
Summary of the method: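 Wild-type 5D embryos, chorion removed at 4 hpf, dosed singly from 6 hpf; 28C static, sealed, foil-covered, to 120 hpf. Endpoint: jaw defect yes/no (brightfield); mortality excludes scoring.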

[2] = Tanguay_ZF_120hpf_OTIC_legacy: (Legacy) Oregon State University Tanguay Lab 120 Hour Post-fertilization zebrafish Assay for Otic Vesicle Malformation (AID 2283639)
Summary of the method: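 Brightfield scoring at 120 hpf, binary present/absent; DMSO negative control, 5uM trimethyltin chloride positive control. Static exposure at 28C, final DMSO 0.64% (vol/vol). Dead embryos not scored for malformation.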

[3] = Tanguay_ZF_120hpf_PE_legacy: (Legacy) Oregon State University Tanguay Lab 120 Hour Post-fertilization zebrafish Assay for Pericardial Edema (AID 2283640)
Summary of the method: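 Zebrafish larvae are exposed from early development to 120 hpf at 28C, with 0.64% DMSO final. Each surviving larva receives a yes/no pericardial edema call by brightfield imaging, analysed relative to the DMSO baseline.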

[4] = Tanguay_ZF_120hpf_BRAI_legacy: (Legacy) Oregon State University Tanguay Lab 120 Hour Post-fertilization zebrafish Assay for Brain Malformation (AID 2283641)
Summary of the method: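 Static exposure of staged wild-type embryos until 120 hpf, kept at 28C with light excluded and final DMSO of 0.64% (vol/vol). Presence or absence of brain malformation was noted under brightfield; mortality precluded scoring.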

[5] = Tanguay_ZF_120hpf_SOMI_legacy: (Legacy) Oregon State University Tanguay Lab 120 Hour Post-fertilization zebrafish Assay for Somite Malformation (AID 2283647)
Summary of the method: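 Somitogenesis defects are recorded as binary calls in whole larvae at 120 hpf after continuous static chemical exposure starting at 6 hpf in dechorionated 5D embryos. DMSO serves as negative control and baseline.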

[6] = Tanguay_ZF_120hpf_PFIN_legacy: (Legacy) Oregon State University Tanguay Lab 120 Hour Post-fertilization zebrafish Assay for Pectoral Fin Malformation (AID 2283648);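 also: each larva judged yes or no for fin defect by brightfield with dead larvae skipped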
Summary of the method: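 Binary pectoral fin malformation call at 120 hpf by brightfield microscopy; 5D wild-type zebrafish, chorion removed at 4 hpf, one embryo per well from 6 hpf, static exposure at 28C; DMSO (0.64% final) as baseline.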

[7] = Tanguay_ZF_120hpf_CFIN_legacy: (Legacy) Oregon State University Tanguay Lab 120 Hour Post-fertilization zebrafish Assay for Caudal Fin Malformation (AID 2283649)
Summary of the method: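 Single dechorionated 5D wild-type embryos are dosed at 6 hpf (final DMSO 0.64%) and held statically at 28C. Caudal fin malformation is recorded as present or absent at 120 hpf under brightfield, excluding dead embryos.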

[8] = Tanguay_ZF_120hpf_PIG_legacy: (Legacy) Oregon State University Tanguay Lab 120 Hour Post-fertilization zebrafish Assay for Pigmentation Malformation (AID 2283650);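 also: dechorionated Tropical 5D zebrafish embryos exposed singly from 6 to 120 hpf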
Summary of the method: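 Brightfield scoring of pigmentation malformation at 120 hpf, recorded as binary present/absent per larva. Exposure: dechorionated 5D wild-type embryos, one per well, static from 6 hpf at 28C, final DMSO 0.64% (vol/vol). Dead embryos not scored.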

[9] = Tanguay_ZF_120hpf_CIRC_legacy: (Legacy) Oregon State University Tanguay Lab 120 Hour Post-fertilization zebrafish Assay for Circulatory Malformation (AID 2283651)
Summary of the method: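 Static exposure, 6–120 hpf, 28C, sealed and dark; one dechorionated 5D embryo/well; DMSO 0.64% v/v final. Binary circulation endpoint by brightfield; dead embryos not scored.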

[10] = read-out: kallikrein-3 (KLK3), KLK3 (gene 354); assay: LTEA_HepaRG_KLK3: Life Technologies and Expression Analysis (LTEA) Assay for kallikrein-3 (KLK3) using HepaRG (AID 2283652; active = hit-call score of the fitted dose curve at least 0.9, where 1 is the maximum; inactive = score below 0.9); conditions: mRNA level, 48 h; actives raise or lower the signal
Summary of the method: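 KLK3 transcript levels were measured by TaqMan qRT-PCR with normalisation to three housekeeping genes. HepaRG cultures received chemicals for 48 h at up to 100 uM (half-log, 8 points, 0.5% DMSO vehicle), fitted in both directions against DMSO.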

[11] = read-out: solute carrier (SLC22A6), SLC22A6 (gene 9356); assay: LTEA_HepaRG_SLC22A6: Life Technologies and Expression Analysis (LTEA) Assay for solute carrier (SLC22A6) using HepaRG (AID 2283653; active = hit-call score of the fitted dose curve at least 0.9, where 1 is the maximum; inactive = score below 0.9); conditions: mRNA level, 48 h; actives raise or lower the signal
Summary of the method: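 Gene-expression endpoint in HepaRG hepatic cells: duplicate 8-point concentration-response, highest 100 uM, 48 h treatment in serum-free medium with 0.5% DMSO. SLC22A6 expression measured by qRT-PCR, normalised to ACTB/GAPDH/POLR2A.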

[12] = Tanguay_ZF_120hpf_SWIM_legacy: (Legacy) Oregon State University Tanguay Lab 120 Hour Post-fertilization zebrafish Assay for Swim Bladder Malformation (AID 2283654);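 also: swim bladder malformation in each larva scored yes or no under brightfield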
Summary of the method: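 Tropical 5D embryos dechorionated at 4 hpf; 1 embryo/well from 6 hpf; static, sealed, dark exposure at 28C until 120 hpf; final DMSO 0.64%; 5uM trimethyltin chloride positive control; swim bladder defect recorded yes/no; dead embryos not scored.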

[13] = Tanguay_ZF_120hpf_TRUN_legacy: (Legacy) Oregon State University Tanguay Lab 120 Hour Post-fertilization zebrafish Assay for Truncated Body (AID 2283655)
Summary of the method: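 Single dechorionated zebrafish embryos received test chemical from 6 hpf in 0.64% DMSO, kept at 28C. At 120 hpf, brightfield inspection noted any truncated body.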

[14] = Tanguay_ZF_120hpf_NC_legacy: (Legacy) Oregon State University Tanguay Lab 120 Hour Post-fertilization zebrafish Assay for Notochord and Tail Malformation (AID 2283656)
Summary of the method: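 Binary notochord-distortion calls, made by brightfield inspection, form the read-out; activity is fitted in the positive direction against DMSO. Exposure ran statically from 6 to 120 hpf at 28C with 0.64% DMSO.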

[15] = read-out: solute carrier (SLC10A1), SLC10A1 (gene 6554); assay: LTEA_HepaRG_SLC10A1: Life Technologies and Expression Analysis (LTEA) Assay for solute carrier (SLC10A1) using HepaRG (AID 2283657; active = hit-call score of the fitted dose curve at least 0.9, where 1 is the maximum; inactive = score below 0.9); conditions: mRNA level, 48 h; actives raise or lower the signal
Summary of the method: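 HepaRG, 48 h exposure, 8-pt half-log curve from 100 uM in 0.5% DMSO, duplicates. Read-out: TaqMan qRT-PCR of SLC10A1 mRNA, normalized to three housekeeping genes. Gain/loss fit vs DMSO baseline.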

[16] = read-out: matrix metalloproteinase-1 (MMP1), MMP1 (gene 4312); assay: LTEA_HepaRG_MMP1: Life Technologies and Expression Analysis (LTEA) Assay for matrix metalloproteinase-1 (MMP1) using HepaRG (AID 2283658; active = hit-call score of the fitted dose curve at least 0.9, where 1 is the maximum; inactive = score below 0.9); conditions: mRNA level, 48 h; actives raise or lower the signal
Summary of the method: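 In this screen, human liver HepaRG cultures receive each chemical in duplicate for 48 h (top 100 uM, 0.5% DMSO). MMP1 expression is then quantified by TaqMan qRT-PCR with ACTB/GAPDH/POLR2A normalization.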

[17] = Tanguay_ZF_120hpf_TR_legacy: (Legacy) Oregon State University Tanguay Lab 120 Hour Post-fertilization zebrafish Assay for Touch Response (AID 2283667)
Summary of the method: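 Binary touch-response call at 120 hpf, analysed as gain of signal versus DMSO baseline. Wild-type 5D larvae, static exposure at 28C, 0.64% DMSO final; 5uM trimethyltin chloride as positive control.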

[18] = read-out: Cytochrome P450 (CYP24A1_1), CYP24A1 (gene 1591); assay: LTEA_HepaRG_CYP24A1_1: Life Technologies and Expression Analysis (LTEA) Assay for Cytochrome P450 (CYP24A1_1) using HepaRG (AID 2283671; active = hit-call score of the fitted dose curve at least 0.9, where 1 is the maximum; inactive = score below 0.9); conditions: mRNA level, 48 h; actives raise or lower the signal
Summary of the method: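 Readout is CYP24A1 transcript level by qRT-PCR, normalized to three housekeeping genes, with gain or loss of signal fitted against 0.5% DMSO. Human HepaRG cells received compound for 48 h at up to 100 uM.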

[19] = system: Thyroperoxidase (TPO), gene 54314; assay: CCTE_Simmons_AUR_rTPO: CCTE's Amplex UltraRed Assay for Thyroperoxidase (TPO) Inhibition, Simmons Lab (AID 2283662);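 also: potency for loss of signal meaning inhibition of peroxidase activity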
Summary of the method: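 Rat thyroid microsomes (5 ug protein) were incubated with test compound (8 concentrations, 5 nM–87.5 uM final, 0.5% DMSO), 25 uM Amplex UltraRed and 300 uM H2O2 in 200 mM phosphate buffer for 30 min at 37C in the dark; fluorescence read at 544/590 nm.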

[20] = CCTE_Simmons_CellTiterGLO_HEK293T: Viability Assessment in CCTE's Assays for Thyroperoxidase (TPO) Inhibition, Simmons Lab (AID 2283665);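 as to AC50: cells exposed to compound for 24 h before readout; actives reduce ATP signal below DMSO vehicle meaning cytotoxicity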
Summary of the method: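 Luminescent ATP readout (CellTiter-Glo, 20 min at room temperature) after 24 hr exposure of HEK293T cells to 5 nM–87.5 uM final compound; signal loss relative to DMSO vehicle indicated cytotoxicity; dichlone titrated as positive control.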

Measured: AC50

CN(C)CCCN1c2ccccc2Sc2ccc(Cl)cc21
active: [15] 21 µM | [16] 84.9 µM
inactive: [1] | [2] | [3] | [4] | [5] | [6] | [7] | [8] | [9] | [10] | [11] | [12] | [13] | [14] | [17] | [18]

CO[C@@H]1COCC[C@@H]1N[C@@H]1CC[C@@](C(=O)N2CCc3ncc(C(F)(F)F)cc3C2)(C(C)C)C1
inactive: [1] | [2] | [3] | [4] | [5] | [6] | [7] | [8] | [9] | [12] | [13] | [14] | [17]

CN(C)CCCN(C)CCCN(C)C
inactive: [1] | [2] | [3] | [4] | [5] | [6] | [7] | [8] | [9] | [12] | [14] | [17]

CCCCC(CC)CO (configuration not stated)
inactive: [10] | [11] | [15] | [16] | [18]

CC(C)NCC(O)c1ccc(O)c(O)c1 (configuration not stated)
inactive: [1] | [2] | [3] | [4] | [7] | [8] | [9] | [12] | [13] | [14] | [20] | [17]
active: [19] 0.616 µM

CC(COCC(C)OC(=O)c1ccccc1)OC(=O)c1ccccc1 (configuration not stated)
inactive: [1] | [2] | [4] | [5] | [7] | [8] | [9] | [12] | [13] | [17]

C/C=C/C=C/C(=O)O
inactive: [1] | [3] | [4] | [5] | [6] | [7] | [8] | [9] | [12] | [14] | [17]
active: [19] 48.8 µM | [20] 48.8 µM

N[C@@H](Cc1c[nH]c2ccccc12)C(=O)O
inactive: [1] | [2] | [5] | [6] | [7] | [8] | [9] | [12] | [13] | [14] | [17]

Cn1cnc2c1c(=O)[nH]c(=O)n2C
inactive: [1] | [2] | [4] | [5] | [6] | [8] | [9] | [12] | [14] | [17]

CCCCC(CC)COP(=O)(OCC(CC)CCCC)OCC(CC)CCCC (configuration not stated)
inactive: [1] | [2] | [3] | [5] | [6] | [7] | [8] | [12] | [13] | [14] | [17]

CCCCC(CC)COC(=O)CCCCCCCC(=O)OCC(CC)CCCC (configuration not stated)
inactive: [1] | [2] | [5] | [6] | [7] | [8] | [9] | [12] | [13] | [17]

NC1CCCCC1
inactive: [1] | [2] | [3] | [4] | [7] | [8] | [9] | [13] | [14] | [17]

O=C(O)CN(CC(=O)O)CC(=O)O
inactive: [1] | [3] | [4] | [5] | [6] | [8] | [9] | [12] | [13] | [14] | [17]

C=CCCCCCCCCCCCC
inactive: [2] | [3] | [4] | [5] | [6] | [9] | [12] | [13] | [14] | [17]

CCN(CC)CCOc1ccc(C(=C(Cl)c2ccccc2)c2ccccc2)cc1
inactive: [1] | [2] | [3] | [4] | [7] | [9] | [12] | [13] | [14]

Nc1nc(=S)c2[nH]cnc2[nH]1
active: [19] 0.414 µM | [20] 1.29 µM
inactive: [1] | [3] | [6] | [7] | [8] | [12] | [13] | [14] | [17]
